The values below come from PMC10812921, “Transcriptional Coactivator BOB1 (OBF1, OCA-B) Modulates the Specificity of DNA Recognition by the POU-Domain Factors OCT1 and OCT2 in a Monomeric Configuration”.

For one assay, the target named is POU1 (OCT1 POU domain) (human, UniProt P14859 260-458). Put plainly: EMSA-SELEX-seq; no BOB1; 20 mM Tris-HCl pH 7.6, 140 mM NaCl, 10% glycerol, 0.5 mM EDTA, 0.05% Triton X-100, 0.1 mg/mL BSA, 0.1 mg/mL poly(dI-dC), 5 mM DTT, room temperature, 20 min; high values mean tight binding. The settings on record: protein: recombinant; dsDNA, one strand shown. In outline:
(§1)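 After expression in E. coli BL21, tagged POU-domain proteins were purified under denaturing conditions and then renatured. Each binding reaction held 30 ng protein and 300 ng of a PCR-amplified double-stranded random 35-nt library in 20 μL Tris–HCl pH 7.6 binding buffer, with or without 28 ng coactivator protein, for 20 min at RT. Bands holding complexes were cut from native 6% PAGE, eluted and PCR-amplified across four rounds, and the output was Illumina-sequenced. The value given for binding preference is the share, in percent, of sequenced 8-mers fitting a motif pattern.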
On the technique in general: Mobility shift assays separate free from complexed probe on a gel.

The next assay concerns the target T1, POU2 (OCT2 POU domain) (human, UniProt P09086 175-386).
T1 sequence: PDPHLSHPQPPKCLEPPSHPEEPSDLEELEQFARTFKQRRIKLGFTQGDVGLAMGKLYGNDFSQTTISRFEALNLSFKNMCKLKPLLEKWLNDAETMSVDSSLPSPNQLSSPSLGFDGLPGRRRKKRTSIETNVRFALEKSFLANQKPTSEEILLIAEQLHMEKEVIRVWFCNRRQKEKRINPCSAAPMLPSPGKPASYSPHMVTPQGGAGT
Described as above. The settings on record: protein: recombinant; dsDNA, one strand shown. The method, boiled down: as §1

The target of assay [1] is POU1 (OCT1 POU domain);BOB1 (OBF1, OCA-B) (human;human, UniProt P14859;Q16633 260-458;1-256, |). Put plainly: EMSA-SELEX-seq; with BOB1 (ternary complex band); 20 mM Tris-HCl pH 7.6, 140 mM NaCl, 10% glycerol, 0.5 mM EDTA, 0.05% Triton X-100, 0.1 mg/mL BSA, 0.1 mg/mL poly(dI-dC), 5 mM DTT, room temperature, 20 min; high values mean tight binding. The settings on record: protein: recombinant;recombinant; copies: 1;1; dsDNA, one strand shown. In outline: as §1

For assay [2], the target named is T2, POU2 (OCT2 POU domain);BOB1 (OBF1, OCA-B) (human;human, UniProt P09086;Q16633 175-386;1-256, |).
T2 sequence 1: T1 sequence
T2 sequence 2: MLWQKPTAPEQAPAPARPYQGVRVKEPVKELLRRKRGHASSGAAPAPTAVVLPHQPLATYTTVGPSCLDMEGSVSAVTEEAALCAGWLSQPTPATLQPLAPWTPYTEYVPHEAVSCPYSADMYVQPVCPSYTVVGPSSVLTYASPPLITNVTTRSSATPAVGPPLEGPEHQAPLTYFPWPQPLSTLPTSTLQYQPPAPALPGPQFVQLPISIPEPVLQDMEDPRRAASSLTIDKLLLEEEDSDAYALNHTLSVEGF
Described as above. The settings on record: protein: recombinant;recombinant; copies: 1;1; dsDNA, one strand shown. In outline: as §1

Chain of POU1 (OCT1 POU domain) (P14859 260-458): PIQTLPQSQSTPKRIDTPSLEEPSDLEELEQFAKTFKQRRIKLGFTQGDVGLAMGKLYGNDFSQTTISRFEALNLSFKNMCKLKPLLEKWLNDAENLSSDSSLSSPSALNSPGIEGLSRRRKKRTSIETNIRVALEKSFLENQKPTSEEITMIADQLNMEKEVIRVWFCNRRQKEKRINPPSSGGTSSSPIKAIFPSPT

As for ACAACAAG, the binding signal with POU1 (OCT1 POU domain) is 0.0248 % of ANNNNAAN 8-mers; with POU2 (OCT2 POU domain) it was 0.0167 % of ANNNNAAN 8-mers; in assay [1], 0.0187 % of ANNNNAAN 8-mers; in assay [2] it was 0.014 % of ANNNNAAN 8-mers.

Consider ATTATAAT, for which the binding signal with POU1 (OCT1 POU domain) was 0.94 % of ANNNNAAN 8-mers; in the assay with POU2 (OCT2 POU domain), 1.04 % of ANNNNAAN 8-mers; in assay [1] it was 0.163 % of ANNNNAAN 8-mers; in assay [2], 0.207 % of ANNNNAAN 8-mers.

Turning to ATCCTAAA, the binding signal is 0.0267 % of ANNNNAAN 8-mers with POU1 (OCT1 POU domain), 0.0328 % of ANNNNAAN 8-mers in the assay with POU2 (OCT2 POU domain), 0.0285 % of ANNNNAAN 8-mers in assay [1] and 0.0421 % of ANNNNAAN 8-mers in assay [2].

As for AAGTCAAG, the binding signal is 0.0332 % of ANNNNAAN 8-mers with POU1 (OCT1 POU domain), 0.0403 % of ANNNNAAN 8-mers in the assay with POU2 (OCT2 POU domain), 0.0367 % of ANNNNAAN 8-mers in assay [1] and 0.033 % of ANNNNAAN 8-mers in assay [2].

For the sequence AATGCAAT, the binding signal is 0.0862 % of ANNNNAAN 8-mers in the assay with POU1 (OCT1 POU domain), 0.0949 % of ANNNNAAN 8-mers with POU2 (OCT2 POU domain), 0.089 % of ANNNNAAN 8-mers in assay [1] and 0.0916 % of ANNNNAAN 8-mers in assay [2].

For ACGATAAC, the binding signal with POU1 (OCT1 POU domain) is 0.0252 % of ANNNNAAN 8-mers; with POU2 (OCT2 POU domain), 0.0293 % of ANNNNAAN 8-mers; in assay [1], 0.0191 % of ANNNNAAN 8-mers; in assay [2], 0.0264 % of ANNNNAAN 8-mers.

Consider ACTATAAA, for which the binding signal in the assay with POU1 (OCT1 POU domain) was 0.0439 % of ANNNNAAN 8-mers; in the assay with POU2 (OCT2 POU domain), 0.0403 % of ANNNNAAN 8-mers; in assay [1], 0.041 % of ANNNNAAN 8-mers; in assay [2] it was 0.0421 % of ANNNNAAN 8-mers.

ACCATAAT: the binding signal in the assay with POU1 (OCT1 POU domain) is 0.082 % of ANNNNAAN 8-mers; with POU2 (OCT2 POU domain), 0.0967 % of ANNNNAAN 8-mers; in assay [1] it was 0.0367 % of ANNNNAAN 8-mers; in assay [2], 0.0495 % of ANNNNAAN 8-mers.

Consider ATAAGAAT, for which the binding signal was 0.114 % of ANNNNAAN 8-mers with POU1 (OCT1 POU domain), 0.143 % of ANNNNAAN 8-mers with POU2 (OCT2 POU domain), 0.0886 % of ANNNNAAN 8-mers in assay [1] and 0.0892 % of ANNNNAAN 8-mers in assay [2].

For AGGACAAT, the binding signal with POU1 (OCT1 POU domain) is 0.042 % of ANNNNAAN 8-mers; with POU2 (OCT2 POU domain), 0.0345 % of ANNNNAAN 8-mers; in assay [1], 0.0496 % of ANNNNAAN 8-mers; in assay [2], 0.0421 % of ANNNNAAN 8-mers.

Consider AGGCAAAC, for which the binding signal is 0.0866 % of ANNNNAAN 8-mers with POU1 (OCT1 POU domain), 0.0512 % of ANNNNAAN 8-mers with POU2 (OCT2 POU domain), 0.157 % of ANNNNAAN 8-mers in assay [1] and 0.0817 % of ANNNNAAN 8-mers in assay [2].

Regarding ATAGTAAA, the binding signal with POU1 (OCT1 POU domain) is 0.12 % of ANNNNAAN 8-mers; with POU2 (OCT2 POU domain) it was 0.115 % of ANNNNAAN 8-mers; in assay [1], 0.128 % of ANNNNAAN 8-mers; in assay [2], 0.106 % of ANNNNAAN 8-mers.

Regarding AGGCCAAG, the binding signal in the assay with POU1 (OCT1 POU domain) was 0.0271 % of ANNNNAAN 8-mers; in the assay with POU2 (OCT2 POU domain), 0.0334 % of ANNNNAAN 8-mers; in assay [1], 0.0312 % of ANNNNAAN 8-mers; in assay [2], 0.0264 % of ANNNNAAN 8-mers.

Turning to AGAAAAAA, the binding signal with POU1 (OCT1 POU domain) is 0.0767 % of ANNNNAAN 8-mers; with POU2 (OCT2 POU domain) it was 0.0857 % of ANNNNAAN 8-mers; in assay [1] it was 0.0812 % of ANNNNAAN 8-mers; in assay [2] it was 0.0561 % of ANNNNAAN 8-mers.

As for AATCTAAC, the binding signal with POU1 (OCT1 POU domain) is 0.0328 % of ANNNNAAN 8-mers; with POU2 (OCT2 POU domain), 0.0339 % of ANNNNAAN 8-mers; in assay [1], 0.0316 % of ANNNNAAN 8-mers; in assay [2], 0.0272 % of ANNNNAAN 8-mers.

Turning to AGTCAAAG, the binding signal was 0.116 % of ANNNNAAN 8-mers in the assay with POU1 (OCT1 POU domain), 0.0748 % of ANNNNAAN 8-mers in the assay with POU2 (OCT2 POU domain), 0.187 % of ANNNNAAN 8-mers in assay [1] and 0.0966 % of ANNNNAAN 8-mers in assay [2].
